A selection: hits, their analogues and other compounds. The true share with any hit is near 3.8%.
ATXN2 expr inh: reduces ATXN2 reporter expression in HEK-293 cells; HEK-293 ATXN2-luciferase reporter, luminescence, 24 h; Potency, µM (top dose mostly 57 µM), without a hit: at the top dose activity change, negative = inhibition, hits mostly inhibitors; hit rate 0.72% among 360,000; further: on the % scale 0 is the no-effect control and ±100 the full control effect; nearly all actives have a fitted effect of over 55% in size
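ATXN2-luciferase reporter cells (luciferase flanked by upstream and downstream ATXN2 gene portions) were treated 24 h at 37 °C with compounds at up to 57 uM. SteadyGlo luminescence gave expression; GF-AFC fluorescence gave viability.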
TGFb SMAD3 inh: inhibitors of TGF-b signaling; HepG2 CAGA-GFP TGF-b/SMAD3 reporter, GFP fluorescence, 18 h; TGF-beta stimulated, 500 pg/mL final; Potency, µM (series often up to 46.1 µM), for inactives: top-dose activity, negative = inhibition, hits mostly inhibitors; hit rate 1.2% among 410,000; AID 588855; further: on the % scale 0 is the no-effect control and ±100 the full control effect; nearly all actives have a fitted effect of over 65% in size
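Per well, imaged GFP fluorescence of HEPG2 CAGA-GFP cells gives the signal; cells get compound, then TGF-beta (500 pg/mL final), 18 h at 37 degrees C; %Activity versus -TGF-beta and +DMSO controls.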
Nrf2 block: blocks Nrf2 signaling | A549 ARE-Fluc reporter, luciferase luminescence, 18-24 h | Potency, µM (doses to about 46 µM), without a hit: top-dose activity change, negative = inhibition, most hits filed as inhibitors | hit rate 2.1% among 360,000; further: on the % scale 0 is the no-effect control and ±100 the full control effect; nearly all actives have a fitted effect of over 60% in size
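Concentration-response testing used A549 ARE_Fluc cells at 5000 cells/well. Following an 18-24 h compound incubation, viability was read by fluorescence (Ex 405/Em 525) and luciferase output by luminescence.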
A549 viability: counter-screen for Nrf2 inhibitors: cytotoxicity in A549 cells | A549 ARE-Fluc cells, CellTiter-Fluor viability, 18-24 h | Potency, µM (top dose mostly 46 µM), inactives show top-dose activity change, negative = cytotoxicity, hits mostly inhibitors | hit rate 0.16% among 390,000 | AID 504648; further: on the % scale 0 is the no-effect control and ±100 the full control effect
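A549 ARE-Fluc cells in 5% FBS OPTI-MEM, 5000 cells/well, rested 2 h then exposed to compounds in concentration-response for 18-24 h at 37 °C. Viability by CellTiter-Fluor fluorescence (Ex 405/Em 525) after 30 min; luciferase luminescence (BugLite, 15 min, RT) read afterwards.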
S2 tox: cell viability loss in ATXN counter-screen | S2 cells (HEK-293 line with an ATXN2-luciferase reporter) viability, CellTiter-Fluor protease fluorescence, 24 h | Potency, µM (series often up to 56.7 µM), actives largely listed as cytotoxic | hit rate 0.49% among 400,000 | AID 651635; further: nearly all actives have a fitted effect of over 40% in size
HepG2 viability: kills HepG2 cells in TGF-b inhibitor counter-screen; HepG2 CAGA-GFP viability, ATP luminescence, 18 h; Potency, µM (series often up to 46.1 µM), inactives show top-dose activity change, negative = cytotoxicity, usual class: cytotoxic; hit rate 0.76% among 410,000
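HepG2 CAGA-GFP cells (1000/well, DMEM with 1% FBS) received compound, then TGF-beta at 500 pg/mL final, and were incubated 18 hours at 37 degrees C. Viability was read by CellTiter-Glo luminescence. Media-only wells were set as complete cell-killing and DMSO as no toxicity.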
* hit, by the source's call; ! = not active in a repeat. The call rests on the fitted dose curve; in most records, active means well fitted curve in the direction sought with a large enough effect; inconclusive means small, poorly fitted or top-dose-only effect, or another doubt; inactive means no such curve, though single readings can be large; an effect the other way counts as inactive or inconclusive. Potency means the concentration at half of the fitted maximal effect.

How did CC(O)(c1ccccc1)c1nc(-c2cccc(F)c2)cs1 (centres undefined) do in these assays?
ATXN2 expr inh: -2.6%; TGFb SMAD3 inh: inconclusive; S2 tox: inactive; HepG2 viability: -20.4%

What do the screens show for `O=C(Nc1cc(Sc2ccccn2)cc([N+](=O)[O-])c1)c1cccc(Cl)c1`?
ATXN2 expr inh: inconclusive; TGFb SMAD3 inh: 11.2µM*; Nrf2 block: inconclusive; A549 viability: -2.1%; S2 tox: inconclusive; HepG2 viability: -69.3%

How did COc1ccc2nc(NC(=O)c3ccc(S(=O)(=O)N4CCC(C)CC4)cc3)sc2c1 do in these assays?
ATXN2 expr inh: 1.3%; TGFb SMAD3 inh: -2.9%; A549 viability: -12.3%; S2 tox: inactive; HepG2 viability: -6.1%

How did CCCc1nc2ccc(C)cn2c1Cc1ccccc1 do in these assays?
ATXN2 expr inh: 0.0%; TGFb SMAD3 inh: -14.4%; HepG2 viability: -17.3%

Results for CC(C)(C)c1ccc(S(=O)(=O)Nc2ccc(C(O)(C(F)(F)F)C(F)(F)F)cc2)cc1 ?
ATXN2 expr inh: inconclusive; TGFb SMAD3 inh: 12.6µM*; S2 tox: 17.8µM*; HepG2 viability: 20µM*

How did CS(=O)(=O)c1ccc(S(=O)CC(=O)OCc2ccccc2)c([N+](=O)[O-])c1 (centres undefined) do in these assays?
ATXN2 expr inh: inconclusive; TGFb SMAD3 inh: 4.47µM*; Nrf2 block: 18.4µM*; A549 viability: inconclusive; HepG2 viability: 7.08µM*

How did CCc1ccccc1NC(=O)CCn1cccn1 do in these assays?
ATXN2 expr inh: 6.3%; TGFb SMAD3 inh: 4.8%; Nrf2 block: inconclusive; A549 viability: 2.8%; S2 tox: inactive; HepG2 viability: 7.3%

How did CCCNc1nc2c(c(=O)n(C)c(=O)n2C)n1CCCc1ccccc1 do in these assays?
ATXN2 expr inh: -9.4%; TGFb SMAD3 inh: 0.1%; Nrf2 block: inconclusive; A549 viability: -0.3%; S2 tox: inactive; HepG2 viability: -21.5%

How did CCN(c1ccccc1)S(=O)(=O)c1cc(C(=O)Nc2ccc(F)c(F)c2)ccc1F do in these assays?
ATXN2 expr inh: inconclusive; TGFb SMAD3 inh: 11.2µM*; Nrf2 block: inconclusive; A549 viability: inconclusive; S2 tox: inconclusive; HepG2 viability: -29.9%

How did O=C(CSc1nnc(-c2ccncc2)n1Cc1ccco1)Nc1ccccc1Cl do in these assays?
ATXN2 expr inh: -12.3%; TGFb SMAD3 inh: 4.7%; Nrf2 block: -0.9%; A549 viability: -9.3%; S2 tox: inactive; HepG2 viability: 2.8%

What do the screens show for `CCOc1ccc(N2CC(c3nc4ccccc4n3CCOc3ccccc3)CC2=O)cc1` (centres undefined)?
ATXN2 expr inh: inconclusive; TGFb SMAD3 inh: 15.8µM*; Nrf2 block: inconclusive; A549 viability: inconclusive; S2 tox: inconclusive; HepG2 viability: -23.8%

How did O=C(NCCc1ccccc1)C1Cc2c(-c3ccc(Cl)cc3)ccnc2O1 (centres undefined) do in these assays?
ATXN2 expr inh: -0.4%; TGFb SMAD3 inh: 1.8%; S2 tox: inactive; HepG2 viability: -16.3%

What do the screens show for `Cc1ccc(COc2ccc(/C=N/O)cc2)cc1`?
ATXN2 expr inh: 89.6%; TGFb SMAD3 inh: -4.2%; Nrf2 block: inconclusive; A549 viability: 2.9%; S2 tox: inactive; HepG2 viability: -29.7%

Results for COc1ccc(CC(N)c2csc(Nc3cccc(OC)n3)n2)cc1 (centres undefined) ?
ATXN2 expr inh: -7.8%; TGFb SMAD3 inh: inconclusive; S2 tox: inconclusive; HepG2 viability: 12.6µM*

Results for COc1ccccc1NC(=O)C(C)OC(=O)c1cc2ccccc2[nH]1 (centres undefined) ?
TGFb SMAD3 inh: -21.6%; Nrf2 block: 20.6µM*; A549 viability: -0.2%; S2 tox: inactive; HepG2 viability: -23.7%

What do the screens show for `CCn1nc(C)c(/C=N/NC(=O)CSc2ccccn2)c1C`?
ATXN2 expr inh: 47.0%; TGFb SMAD3 inh: 0.0%; Nrf2 block: inconclusive; A549 viability: 0.8%; S2 tox: inactive; HepG2 viability: 4.47µM*

How did NC(=O)c1cccc(Nc2nc(C(N)Cc3ccc(C(F)(F)F)cc3)cs2)n1 (centres undefined) do in these assays?
ATXN2 expr inh: 28.2µM*; TGFb SMAD3 inh: inconclusive; S2 tox: inconclusive; HepG2 viability: -102.6%

What do the screens show for `Cc1ccc(Cl)cc1N1CCN(C(=O)Cc2cn(C)c3ccccc23)CC1`?
ATXN2 expr inh: 27.7%; TGFb SMAD3 inh: inconclusive; Nrf2 block: inconclusive; A549 viability: -20.6%; S2 tox: inactive; HepG2 viability: -34.6%

How did CCc1cccc(CC)c1NC(=O)c1c(C)oc2ccc(O)c(CN3CCCC3)c12 do in these assays?
ATXN2 expr inh: -24.8%; TGFb SMAD3 inh: -10.0%; Nrf2 block: 19.6%; A549 viability: -8.3%; S2 tox: 15.8µM*; HepG2 viability: -29.4%

How did COc1ccc(OCCN2CCC(C(=O)NC(c3ccccc3)c3ccc4ccccc4n3)CC2)cc1 (centres undefined) do in these assays?
ATXN2 expr inh: 0.0%; TGFb SMAD3 inh: inconclusive; S2 tox: inconclusive; HepG2 viability: 6.31µM*

What do the screens show for `CC(C)(C)NC(=O)C(c1ccc(-c2ccccc2)cc1)N(C[C@H]1CC[C@@H]([C@@H]2CC[C@H](CO)O2)O1)C(=O)c1ccc(C(C)(C)C)cc1` (some centres undefined)?
ATXN2 expr inh: -28.1%; TGFb SMAD3 inh: inconclusive; Nrf2 block: inconclusive; A549 viability: inconclusive; S2 tox: 20µM*; HepG2 viability: -96.2%

How did CC(C)(C)OC(=O)N1CCC(C(=O)Nc2cccc(C(=O)N3CCOCC3)c2)CC1 do in these assays?
ATXN2 expr inh: 5.2%; TGFb SMAD3 inh: 14.5%; Nrf2 block: -15.2%; A549 viability: -12.3%; S2 tox: inactive; HepG2 viability: 1.5%

What do the screens show for `COc1ccc(N=C2S/C(=C\c3ccc(Cl)c([N+](=O)[O-])c3)C(=O)N2CCN(C)C)cc1`?
TGFb SMAD3 inh: inconclusive; Nrf2 block: -6.6%; A549 viability: -8.5%; S2 tox: 10µM*; HepG2 viability: -132.6%
